# In the supplement of paper PMC10849652:
# Of roughly 7,900 targets only a part is listed; those with a hit were picked by preference. About 0.6% of all pairs of compound and target were hits. Unmarked numbers belong to inactive results.
# Compound: NC(=O)Nc1cc(-c2cccc(F)c2)sc1C(=O)N[C@H]1CCCNC1
# Test: log2 fold change, soluble protein after heating vs DMSO (PISA); higher = thermal stabilisation; K562 cells, 10 uM, 30 min; active = over 0.2 and 3.5 SD of the protein, either way, in both replicates (recomputed)
# In short: (§1)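 K562 cells at 2×10^6 cells/mL were given 10 μM compound for 30 min. Aliquots then went through 3 min of heating across 48°C-58°C, were pooled, and were extracted in PBS with 0.5% NP-40 at 4°C, and the supernatant after 21,000xg for 90 min was quantified by TMTpro 16plex LC-MS/MS with channel sums equalised. Thermal stability relative to control samples, from duplicates, is given as log2 fold change.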
# UniProt P62136, sequence (P62136 whole entry, looked up): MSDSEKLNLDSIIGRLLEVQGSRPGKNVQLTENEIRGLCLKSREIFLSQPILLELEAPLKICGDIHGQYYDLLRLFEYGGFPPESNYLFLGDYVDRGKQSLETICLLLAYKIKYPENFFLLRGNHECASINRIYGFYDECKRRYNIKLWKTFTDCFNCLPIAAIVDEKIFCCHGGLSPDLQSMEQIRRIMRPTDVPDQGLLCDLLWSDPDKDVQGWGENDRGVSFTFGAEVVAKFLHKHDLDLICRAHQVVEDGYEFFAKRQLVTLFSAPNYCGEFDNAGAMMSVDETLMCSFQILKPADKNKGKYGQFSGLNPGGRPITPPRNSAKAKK
# UniProt Q9BTU6, sequence (Q9BTU6 whole entry, looked up): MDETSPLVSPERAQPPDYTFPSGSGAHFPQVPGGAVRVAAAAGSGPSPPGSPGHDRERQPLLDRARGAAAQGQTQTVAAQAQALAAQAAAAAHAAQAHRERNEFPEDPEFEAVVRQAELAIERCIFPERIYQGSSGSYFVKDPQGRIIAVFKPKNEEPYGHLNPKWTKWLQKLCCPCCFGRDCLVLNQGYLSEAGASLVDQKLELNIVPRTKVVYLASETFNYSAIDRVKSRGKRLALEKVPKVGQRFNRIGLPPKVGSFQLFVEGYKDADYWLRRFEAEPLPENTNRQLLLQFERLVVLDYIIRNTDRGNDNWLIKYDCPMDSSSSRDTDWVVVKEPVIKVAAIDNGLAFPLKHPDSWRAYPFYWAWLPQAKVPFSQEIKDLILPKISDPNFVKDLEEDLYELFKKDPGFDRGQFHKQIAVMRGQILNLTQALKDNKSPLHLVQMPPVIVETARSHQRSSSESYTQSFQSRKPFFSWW
# UniProt Q92968, sequence (Q92968 whole entry, looked up): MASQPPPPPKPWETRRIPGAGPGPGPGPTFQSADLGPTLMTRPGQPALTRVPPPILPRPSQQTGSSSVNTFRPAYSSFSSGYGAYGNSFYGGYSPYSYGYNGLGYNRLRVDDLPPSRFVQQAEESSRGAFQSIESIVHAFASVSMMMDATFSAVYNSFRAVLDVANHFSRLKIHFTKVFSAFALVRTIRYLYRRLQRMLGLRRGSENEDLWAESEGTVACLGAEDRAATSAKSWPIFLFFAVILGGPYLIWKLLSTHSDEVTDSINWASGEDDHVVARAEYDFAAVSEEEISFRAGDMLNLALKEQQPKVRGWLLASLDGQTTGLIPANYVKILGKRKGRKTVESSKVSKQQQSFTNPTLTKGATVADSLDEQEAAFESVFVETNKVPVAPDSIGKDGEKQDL
# UniProt Q15054, sequence (Q15054 whole entry, looked up): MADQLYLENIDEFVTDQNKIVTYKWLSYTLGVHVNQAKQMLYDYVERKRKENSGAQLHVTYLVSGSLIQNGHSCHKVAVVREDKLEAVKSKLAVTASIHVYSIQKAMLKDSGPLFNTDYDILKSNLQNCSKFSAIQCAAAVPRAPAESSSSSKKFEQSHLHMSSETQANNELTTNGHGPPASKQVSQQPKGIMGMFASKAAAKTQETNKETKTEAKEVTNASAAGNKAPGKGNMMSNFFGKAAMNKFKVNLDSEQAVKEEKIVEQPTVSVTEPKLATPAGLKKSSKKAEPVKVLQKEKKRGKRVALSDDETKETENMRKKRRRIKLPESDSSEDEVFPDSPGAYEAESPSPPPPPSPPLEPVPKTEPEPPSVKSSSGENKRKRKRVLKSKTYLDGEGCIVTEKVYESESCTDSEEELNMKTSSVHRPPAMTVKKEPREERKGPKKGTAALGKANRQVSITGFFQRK
# UniProt Q8TAP8, sequence (Q8TAP8 whole entry, looked up): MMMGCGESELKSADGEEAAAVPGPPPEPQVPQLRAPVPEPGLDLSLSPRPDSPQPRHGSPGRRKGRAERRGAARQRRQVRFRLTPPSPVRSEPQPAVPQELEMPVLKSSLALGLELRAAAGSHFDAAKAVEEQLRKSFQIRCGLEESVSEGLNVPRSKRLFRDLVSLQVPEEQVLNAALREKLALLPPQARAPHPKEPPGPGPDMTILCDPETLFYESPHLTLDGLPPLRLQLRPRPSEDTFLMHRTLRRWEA
# UniProt O15162, sequence (O15162 whole entry, looked up): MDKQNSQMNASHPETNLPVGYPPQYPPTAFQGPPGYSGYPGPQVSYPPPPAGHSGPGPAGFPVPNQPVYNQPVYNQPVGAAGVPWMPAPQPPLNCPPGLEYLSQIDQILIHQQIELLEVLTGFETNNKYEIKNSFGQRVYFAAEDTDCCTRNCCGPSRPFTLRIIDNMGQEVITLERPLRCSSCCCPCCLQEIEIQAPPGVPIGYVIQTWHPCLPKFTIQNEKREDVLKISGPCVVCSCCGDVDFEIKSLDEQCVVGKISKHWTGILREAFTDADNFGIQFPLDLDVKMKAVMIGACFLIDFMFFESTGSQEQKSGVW
# UniProt Q969N2, sequence (Q969N2 whole entry, looked up): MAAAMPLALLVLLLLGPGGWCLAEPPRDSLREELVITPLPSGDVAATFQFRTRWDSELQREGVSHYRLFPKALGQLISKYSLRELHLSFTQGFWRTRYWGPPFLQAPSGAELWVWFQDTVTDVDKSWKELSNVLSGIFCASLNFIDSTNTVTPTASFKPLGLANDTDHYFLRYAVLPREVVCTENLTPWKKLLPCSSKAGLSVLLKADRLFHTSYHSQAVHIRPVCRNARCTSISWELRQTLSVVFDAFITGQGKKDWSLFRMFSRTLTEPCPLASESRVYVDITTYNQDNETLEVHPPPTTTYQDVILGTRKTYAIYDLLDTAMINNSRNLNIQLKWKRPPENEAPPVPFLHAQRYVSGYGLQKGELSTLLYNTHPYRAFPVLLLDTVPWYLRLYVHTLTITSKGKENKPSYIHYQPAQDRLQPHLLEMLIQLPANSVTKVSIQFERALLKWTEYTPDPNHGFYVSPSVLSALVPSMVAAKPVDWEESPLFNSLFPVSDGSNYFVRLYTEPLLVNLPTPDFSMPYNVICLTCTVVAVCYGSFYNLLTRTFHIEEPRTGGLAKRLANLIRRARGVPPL
# UniProt P53350, sequence (P53350 whole entry, looked up): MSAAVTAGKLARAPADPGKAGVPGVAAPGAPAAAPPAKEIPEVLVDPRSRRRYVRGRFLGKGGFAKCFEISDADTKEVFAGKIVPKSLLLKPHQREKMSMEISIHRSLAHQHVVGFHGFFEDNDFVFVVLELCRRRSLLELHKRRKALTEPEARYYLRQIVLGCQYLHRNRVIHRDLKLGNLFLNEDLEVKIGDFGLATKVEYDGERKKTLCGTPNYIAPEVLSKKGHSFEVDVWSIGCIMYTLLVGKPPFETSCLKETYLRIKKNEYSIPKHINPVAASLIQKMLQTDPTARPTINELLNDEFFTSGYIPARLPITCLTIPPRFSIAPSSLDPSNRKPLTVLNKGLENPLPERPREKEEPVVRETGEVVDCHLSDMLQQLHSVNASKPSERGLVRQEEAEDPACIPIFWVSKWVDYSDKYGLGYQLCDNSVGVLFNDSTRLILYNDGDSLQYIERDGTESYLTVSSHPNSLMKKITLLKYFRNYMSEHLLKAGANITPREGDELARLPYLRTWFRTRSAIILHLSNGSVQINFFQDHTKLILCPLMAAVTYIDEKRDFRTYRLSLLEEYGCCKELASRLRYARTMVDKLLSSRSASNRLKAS
# UniProt O43741, sequence (O43741 whole entry, looked up): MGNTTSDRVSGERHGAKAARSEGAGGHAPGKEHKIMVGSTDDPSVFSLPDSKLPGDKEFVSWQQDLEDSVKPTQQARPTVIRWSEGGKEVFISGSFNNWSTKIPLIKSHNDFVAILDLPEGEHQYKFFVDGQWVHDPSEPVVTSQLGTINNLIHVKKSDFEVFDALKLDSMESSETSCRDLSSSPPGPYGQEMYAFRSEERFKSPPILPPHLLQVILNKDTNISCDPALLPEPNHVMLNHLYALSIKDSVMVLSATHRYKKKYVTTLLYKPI
# UniProt O95394, sequence (O95394 whole entry, looked up): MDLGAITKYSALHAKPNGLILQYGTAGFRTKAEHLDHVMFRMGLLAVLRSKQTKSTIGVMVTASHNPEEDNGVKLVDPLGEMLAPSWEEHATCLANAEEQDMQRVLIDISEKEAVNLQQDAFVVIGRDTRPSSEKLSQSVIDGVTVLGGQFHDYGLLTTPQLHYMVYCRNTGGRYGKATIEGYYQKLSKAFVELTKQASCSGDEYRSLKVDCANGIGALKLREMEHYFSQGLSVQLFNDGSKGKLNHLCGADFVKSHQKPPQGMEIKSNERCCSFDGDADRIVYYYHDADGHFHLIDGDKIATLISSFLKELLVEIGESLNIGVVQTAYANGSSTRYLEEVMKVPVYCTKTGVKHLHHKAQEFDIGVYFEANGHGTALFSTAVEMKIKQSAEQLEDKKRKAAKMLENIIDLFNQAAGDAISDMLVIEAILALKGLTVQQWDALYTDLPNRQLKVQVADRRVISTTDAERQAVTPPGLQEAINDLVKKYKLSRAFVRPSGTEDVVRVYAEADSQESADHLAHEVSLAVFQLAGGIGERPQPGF
# UniProt P10644, sequence (P10644 whole entry, looked up): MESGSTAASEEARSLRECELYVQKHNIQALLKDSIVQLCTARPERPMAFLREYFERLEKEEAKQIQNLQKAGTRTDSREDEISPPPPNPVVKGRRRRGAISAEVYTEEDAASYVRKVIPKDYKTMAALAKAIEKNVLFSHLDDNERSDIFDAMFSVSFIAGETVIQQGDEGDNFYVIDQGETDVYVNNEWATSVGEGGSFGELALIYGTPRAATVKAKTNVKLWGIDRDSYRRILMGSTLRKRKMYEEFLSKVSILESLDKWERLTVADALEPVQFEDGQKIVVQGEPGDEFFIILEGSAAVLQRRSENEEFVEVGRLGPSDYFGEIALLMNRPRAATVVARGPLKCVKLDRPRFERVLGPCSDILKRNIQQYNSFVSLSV
# UniProt Q9Y2Y1, sequence (Q9Y2Y1 whole entry, looked up): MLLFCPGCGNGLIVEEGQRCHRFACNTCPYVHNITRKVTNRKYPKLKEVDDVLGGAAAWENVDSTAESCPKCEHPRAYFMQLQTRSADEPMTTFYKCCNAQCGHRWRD
# UniProt Q96A00, sequence (Q96A00 whole entry, looked up): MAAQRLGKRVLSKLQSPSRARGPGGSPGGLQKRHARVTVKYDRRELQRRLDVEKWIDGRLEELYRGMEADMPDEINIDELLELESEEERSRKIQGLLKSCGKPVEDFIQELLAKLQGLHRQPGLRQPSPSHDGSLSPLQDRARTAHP
row,Target,log2 fold change
1,PRKACA (UniProt P17612),0.097
2,PEX13 (UniProt Q92968),-0.03
3,PPP1R35 (UniProt Q8TAP8),0.054
4,PIGT (UniProt Q969N2),-0.01
5,PDS5B (UniProt Q9NTI5),-0.07
6,PRKAR1A (UniProt P10644),-0.052
7,PGM3 isoform 4 (UniProt O95394),-0.039
8,PLK1 (UniProt P53350),-0.399 (active)
9,PI4K2A (UniProt Q9BTU6),0.033
10,PLSCR1 (UniProt O15162),-0.092
11,POLD3 (UniProt Q15054),0.035
12,PPP1CA (UniProt P62136),-0.036
13,PRKAB2 (UniProt O43741),0.204

# Compound: NC(=O)c1cnc(N[C@@H]2CCCC[C@@H]2N)nc1Nc1cccc(-n2nccn2)c1
# Test: as above
# In short: as §1
row,Target,log2 fold change
1,PDE2A (UniProt O00408),-0.008
2,PSMC5 (UniProt P62195),-0.001
3,POMP (UniProt Q9Y244),0.039
4,PELO (UniProt Q9BRX2),-0.089
5,POLR2A (UniProt P24928),0.121
6,PHAX (UniProt Q9H814),-0.084
7,PRPF31 (UniProt Q8WWY3),-0.138
8,PKM isoform 2 (UniProt P14618),0.175
9,PSMD11 (UniProt O00231),0.04
10,PURA (UniProt Q00577),0.105
11,PPIL4 (UniProt Q8WUA2),-0.085
12,POLR2K (UniProt P53803),-0.107
13,PIK3C3 (UniProt Q8NEB9),0.117
14,PRIM2 (UniProt P49643),-0.141
15,PARG (UniProt Q86W56),0.001
16,PTP4A1 (UniProt Q93096),-0.202
17,PPP1R14A (UniProt Q96A00),0.101
18,POLR3K (UniProt Q9Y2Y1),0.007
19,PARL (UniProt Q9H300),-0.06

row,Target,log2 fold change
1,QRSL1 (UniProt Q9H0R6),-0.007
2,PRPF40A (UniProt O75400),-0.001
3,PLA2G15 (UniProt Q8NCC3),-0.042
4,PATL1 (UniProt Q86TB9),-0.213
5,PDCD6IP (UniProt Q8WUM4),-0.1
6,PRKACA (UniProt P17612),0.048
7,PEX13 (UniProt Q92968),-0.086
8,PPP1R35 (UniProt Q8TAP8),-0.004
9,PIGT (UniProt Q969N2),-0.002
10,PDS5B (UniProt Q9NTI5),-0.12
11,PRKAR1A (UniProt P10644),0.191
12,PGM3 isoform 4 (UniProt O95394),-0.118
13,PLK1 (UniProt P53350),0.033
14,PI4K2A (UniProt Q9BTU6),0.204
15,PLSCR1 (UniProt O15162),-0.005
16,POLD3 (UniProt Q15054),-0.143
17,PPP1CA (UniProt P62136),-0.051
18,PRKAB2 (UniProt O43741),0.248

# Compound: NC1(c2ccc(-c3nc4ccn5c(=O)[nH]nc5c4cc3-c3ccccc3)cc2)CCC1
# Test: as above
# In short: as §1
row,Target,log2 fold change
1,PDE2A (UniProt O00408),-0.018
2,PSMC5 (UniProt P62195),0.007
3,POMP (UniProt Q9Y244),-0.029
4,PELO (UniProt Q9BRX2),-0.098
5,POLR2A (UniProt P24928),-0.049
6,PHAX (UniProt Q9H814),-0.003
7,PRPF31 (UniProt Q8WWY3),-0.241
8,PKM isoform 2 (UniProt P14618),-0.063
9,PSMD11 (UniProt O00231),-0.016
10,PURA (UniProt Q00577),0.377
11,PPIL4 (UniProt Q8WUA2),0.002
12,POLR2K (UniProt P53803),0.017
13,PIK3C3 (UniProt Q8NEB9),-0.018
14,PRIM2 (UniProt P49643),-0.16
15,PARG (UniProt Q86W56),-0.113
16,PTP4A1 (UniProt Q93096),-0.007
17,PPP1R14A (UniProt Q96A00),0.02
18,POLR3K (UniProt Q9Y2Y1),0.057
19,PARL (UniProt Q9H300),-0.07

row,Target,log2 fold change
1,QRSL1 (UniProt Q9H0R6),-0.218
2,PRPF40A (UniProt O75400),0
3,PLA2G15 (UniProt Q8NCC3),-0.023
4,PATL1 (UniProt Q86TB9),-0.047
5,PDCD6IP (UniProt Q8WUM4),-0.186
6,PRKACA (UniProt P17612),-0.132
7,PEX13 (UniProt Q92968),-0.101
8,PPP1R35 (UniProt Q8TAP8),-0.037
9,PIGT (UniProt Q969N2),-0.077
10,PDS5B (UniProt Q9NTI5),-0.043
11,PRKAR1A (UniProt P10644),0.301
12,PGM3 isoform 4 (UniProt O95394),-0.147
13,PLK1 (UniProt P53350),-0.024
14,PI4K2A (UniProt Q9BTU6),-0.152
15,PLSCR1 (UniProt O15162),-0.111
16,POLD3 (UniProt Q15054),-0.107
17,PPP1CA (UniProt P62136),-0.019
18,PRKAB2 (UniProt O43741),-0.077
